Measurements: PubChem BioAssay AID652208 (Broad Institute, 2013)
Entries with a potency or affinity are not part of this list. Values without a mark were called inactive.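 Rule for the calls: active = Loss of cell signal with fitted half-effect dose at or below twice the top valid tested dose; inconclusive = Poor fit, or flat fit from -70 to -30 percent; inactive = Half-effect above limit, rising signal, or flat within 30 percent.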

test: HEK293T cell cytotoxicity, dose response, cytotoxicity control for HIV Vif inhibitor project, cherry-picks (AID 652208); details: HEK293T viability, CellTiter-Glo luminescence, 24 h; series mostly up to 26 µM; activity change, negative = cytotoxicity: at the top concentration;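 note: 0% = median neutral control wells and -100% = median staurosporine control wells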

Question: Which “activity change, negative = cytotoxicity” value does the source give for `CCc1nnc(NC(=O)c2sc3nc4cc(C)ccc4cc3c2N)s1` here?
Answer: 3.92%

Question: Which “activity change, negative = cytotoxicity” value does the source give for `COc1ccc(CC(=O)OCC(=O)Nc2cccc(Br)c2)cc1` here?
Answer: 4.24%

Question: Which “activity change, negative = cytotoxicity” value does the source give for `CCC1(CC)NC(=O)N(CC(=O)Nc2ccc(OCc3ccccc3)cc2)C1=O` here?
Answer: -11.7%

Question: For `Cc1ccc(-n2nnc3c(=O)n(CC(=O)OCc4ccccc4)cnc32)cc1`, which “activity change, negative = cytotoxicity” value is on record?
Answer: -0.069%

Question: Which “activity change, negative = cytotoxicity” value does the source give for `O=C(Cn1c(=O)oc2cc(S(=O)(=O)N3CCCCC3)ccc21)N1CCc2ccccc21` here?
Answer: -4.05%

Question: Which “activity change, negative = cytotoxicity” value does the source give for `Cc1cccc(C)c1NC(=O)COc1ccc2c(C)c(Cc3ccccc3)c(=O)oc2c1C` here?
Answer: 6.84%

Question: For `Cc1nnc2ccc(-c3cccc(NS(=O)(=O)c4cc(F)ccc4F)c3)nn12`, which “activity change, negative = cytotoxicity” value is on record?
Answer: 4.37%

Question: With `C/C=C/c1ccc(OCCNCc2ccccc2)c(OC)c1` as the molecule, how does the “activity change, negative = cytotoxicity” value read?
Answer: 0.443%

Question: With `O=C(c1cc(-c2ccccc2O)on1)N1CCCCCC1` as the molecule, how does the “activity change, negative = cytotoxicity” value read?
Answer: -3.85%

Question: With `CCOC(=O)Cc1csc(NC(=O)CSc2nnnn2-c2ccc(CC)cc2)n1` as the molecule, how does the “activity change, negative = cytotoxicity” value read?
Answer: -4.71%

Question: Which “activity change, negative = cytotoxicity” value does the source give for `O=C(C1COc2ccccc2O1)N1CCN(Cc2ccc3c(c2)OCO3)CC1` (stereo not drawn) here?
Answer: -3.74%

Question: With `COC(=O)c1sc(-c2ccc(Cl)cc2)cc1NC(=O)CSCC(=O)O` as the molecule, how does the “activity change, negative = cytotoxicity” value read?
Answer: -1.52%

Question: With `COc1cc(C2C3=C(COC3=O)Oc3cc4c(cc32)OCO4)cc(OC)c1O` (stereo not drawn) as the molecule, how does the “activity change, negative = cytotoxicity” value read?
Answer: -15.8%

Question: With `COCCN(C(=O)COC(=O)Cc1ccc(Cl)cc1)c1c(N)n(Cc2ccccc2)c(=O)[nH]c1=O` as the molecule, how does the “activity change, negative = cytotoxicity” value read?
Answer: -2.42%

Question: With `CN(C)c1ccc(C(=O)c2ccc(N(C)C)c3ccccc23)cc1` as the molecule, how does the “activity change, negative = cytotoxicity” value read?
Answer: -15.2%

Question: For `COc1ccc2cc(CCNS(=O)(=O)c3ccc(NC(C)=O)cc3)c(=O)[nH]c2c1`, which “activity change, negative = cytotoxicity” value is on record?
Answer: -0.974%

Question: For `O=C(NCc1ccc(OC(F)(F)F)cc1)c1cccc2c1C(=O)c1ccc(N3CCCCC3)cc1S2(=O)=O`, which “activity change, negative = cytotoxicity” value is on record?
Answer: -23.6%

Question: With `Cc1cccc2cc(COC(=O)c3ccco3)c(=O)[nH]c12` as the molecule, how does the “activity change, negative = cytotoxicity” value read?
Answer: 8.92%

Question: With `C=CCN1C(=O)/C(=C/c2ccc(-c3ccc(F)cc3)o2)SC1=S` as the molecule, how does the “activity change, negative = cytotoxicity” value read?
Answer: -18.7%

Question: With `CCc1ccc(N2C(=O)/C(=C/c3cccs3)N(CC(=O)OC)C2=S)cc1` as the molecule, how does the “activity change, negative = cytotoxicity” value read?
Answer: -3.31%

Question: With `COc1ccc2c(CC(=O)Nc3ccccc3OC)coc2c1` as the molecule, how does the “activity change, negative = cytotoxicity” value read?
Answer: -3.21%

Question: Which “activity change, negative = cytotoxicity” value does the source give for `O=C(Nc1ccnc(-c2cccnc2)n1)c1cccs1` here?
Answer: -0.234%

Question: Which “activity change, negative = cytotoxicity” value does the source give for `CCN(CCCNC(=O)C1CCC(=O)N1Cc1ccc(C)cc1)c1cccc(C)c1` (stereo not drawn) here?
Answer: -8.75%

Question: For `Cc1ccc(-c2nn3c(C)nnc3c3ccccc23)cc1S(=O)(=O)NCc1ccccc1`, which “activity change, negative = cytotoxicity” value is on record?
Answer: -23.3%

Question: With `CC1Cc2ccccc2N1C(=O)COC(=O)c1ccccc1NCCO` (stereo not drawn) as the molecule, how does the “activity change, negative = cytotoxicity” value read?
Answer: -1.22%

Question: For `COc1ccc(Br)cc1C(=O)Nc1ccc(N2CCCC2)cc1`, which “activity change, negative = cytotoxicity” value is on record?
Answer: -15.1%

Question: For `COc1ccc(CC(=O)Nc2ccc(-c3noc(-c4cc(OC)c(OC)c(OC)c4)n3)cc2)cc1`, which “activity change, negative = cytotoxicity” value is on record?
Answer: 0.981%

Question: Which “activity change, negative = cytotoxicity” value does the source give for `COc1cccc(NC(=O)c2cc(C(=O)Nc3cccc(OC)c3)n(C)n2)c1` here?
Answer: -15.1%

Question: For `CC(=O)Nc1ccc(S(=O)(=O)N2c3ccccc3C(C)=CC2(C)C)cc1`, which “activity change, negative = cytotoxicity” value is on record?
Answer: -16.1%

Question: With `CCOC(=O)c1c(C)[nH]c(-c2csc(N)n2)c1C` as the molecule, how does the “activity change, negative = cytotoxicity” value read?
Answer: -20%

Question: Which “activity change, negative = cytotoxicity” value does the source give for `COc1ccccc1NC(=O)c1ccccc1NC(=O)c1ccccn1` here?
Answer: -11.9%

Question: For `NCCCCCC(=O)Nc1ccncc1`, which “activity change, negative = cytotoxicity” value is on record?
Answer: -9.61%

Question: Which “activity change, negative = cytotoxicity” value does the source give for `O=C(CSc1nnc(CNc2ccc(F)cc2)o1)c1ccccc1` here?
Answer: 4.08%

Question: With `CCOc1ccc(Nc2nc3c(C)cccc3cc2C#N)cc1` as the molecule, how does the “activity change, negative = cytotoxicity” value read?
Answer: -0.828%

Question: With `Cc1c(NC(=O)c2cc3ccccc3oc2=O)c(=O)n(-c2ccccc2)n1C` as the molecule, how does the “activity change, negative = cytotoxicity” value read?
Answer: 6.31%

Question: For `COc1ccc(OC)c(NC(=O)c2cc3ccccc3cc2OC)c1`, which “activity change, negative = cytotoxicity” value is on record?
Answer: -7.06%

Question: With `CCOC(=O)Nc1ccc(NCc2ccc(F)cc2)nc1N` as the molecule, how does the “activity change, negative = cytotoxicity” value read?
Answer: -5.02%

Question: Which “activity change, negative = cytotoxicity” value does the source give for `CCC(=O)N(CCC1(C(C)C)CCOC(C)(C)C1)Cc1ccco1` (stereo not drawn) here?
Answer: -3.81%
